The subject of assay [1] is Wnt5a (protein binding on small-molecule microarray). Nature of the assay: small molecules binding Wnt5a protein – biophysical, small-molecule microarray, 635/667 nm fluorescence, primary screen (AID 1142).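 Also: fluorescence read at 667 nm with signal to noise per printed feature.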 The conditions noted are these: 635 nm fluorescence, higher = more signal.
A short description of assay [2]: ATP-based viability of Huh7 replicon cells – cell-based, CellTiter-Glo luminescence, basal, 48 h, cytotoxicity control for HCV replication inhibitor project, primary screen (AID 1143).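 Also: Huh7 hepatoma cells carrying a hepatitis C replication reporter with no stimulus; test concentration not given here.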 Conditions: higher = more signal, called active from +8 up or from −8 down. For orientation: In antiviral work, replicon cells carry a viral genome segment that copies itself.
A short description of assay [3]: Pseudomonas biofilm growth suppression – PAO1 strain, BacTiter-Glo luminescence, LB-PBS, primary screen (AID 1144). Conditions: P. aeruginosa PAO1 biofilm, 12 h, higher = more signal.
The nature of assay [4]: basal CRE-LacZ reporter activity in PC12 – cell-based, unstimulated, primary screen (AID 1145). Conditions: no forskolin, luminescence, 4.5 h, higher = more signal, called active from +8 up or from −8 down.
Assay [5] can be described thus: forskolin-driven CRE-LacZ activity in PC12 – cell-based, CRE-LacZ reporter, forskolin-stimulated, primary screen (AID 1146).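 Also: PC12 cells with 6xCRE LacZ reporter stimulated by forskolin 10 µM; beta-galactosidase reporter signal reflecting CREB driven transcription.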 The conditions noted are these: luminescence, 4.5 h, higher = more signal, called active from +8 up or from −8 down.
Assay [6] addresses Streptavidin (Streptomyces avidinii) (UniProt P22629). Nature of the assay: compounds binding control protein streptavidin – biophysical, small-molecule microarray, 635/667 nm fluorescence, artefact control for SMM compound annotation, primary screen (AID 1147).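 Also: signal reflects streptavidin binding to arrayed compounds as a control protein.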 Conditions: higher = more signal.
A short description of assay [7]: probe aInhba binding on compound microarray – biochemical, small-molecule microarray, 635/667 nm fluorescence, primary screen (AID 1148).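 Also: score merges 667nm spot fluorescence with signal-to-noise for antibody binding to printed compounds.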 Conditions: higher = more signal.
Assay [8] deals with Torsin-1A (Homo sapiens) (UniProt O14656). Nature of the assay: TOR1A wild-type binding on microarray – cell lysate, small-molecule microarray, lysate, 635/667 nm, primary screen (AID 1149). Conditions: COS7 hTOR1A-WT lysate, 635 nm fluorescence, higher = more signal.
Chain of Torsin-1A (Homo sapiens) (O14656 whole entry, looked up): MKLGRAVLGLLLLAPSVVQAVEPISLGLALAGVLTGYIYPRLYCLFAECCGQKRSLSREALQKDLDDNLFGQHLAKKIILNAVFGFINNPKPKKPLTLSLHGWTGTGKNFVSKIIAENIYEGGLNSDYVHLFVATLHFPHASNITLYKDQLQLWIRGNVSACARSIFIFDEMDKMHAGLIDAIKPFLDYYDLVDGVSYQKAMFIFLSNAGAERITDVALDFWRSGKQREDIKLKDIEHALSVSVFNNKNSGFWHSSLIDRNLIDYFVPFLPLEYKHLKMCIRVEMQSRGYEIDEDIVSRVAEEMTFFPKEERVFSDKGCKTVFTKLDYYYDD
For assay [9] the target is unchanged. Nature of the assay: torsin A mutant lysate binding on microarrays – cell lysate, small-molecule microarray, COS7 lysate, 635/667 nm fluorescence, primary screen (AID 1150).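 Also: score pools 667 nm emission and signal to noise measuring lysate protein binding.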 Conditions: COS7 hTOR1A mutant lysate, 635 nm fluorescence, higher = more signal.
The test system of assay [10] is Sonic hedgehog protein (Shh). The assay can be described thus: Sonic hedgehog microarray binding compounds – biochemical, small-molecule microarray, 635/667 nm fluorescence, primary screen (AID 1151).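 Also: Shh protein binding to compounds spotted on small-molecule microarray slides; score combines spot fluorescence intensity with signal-to-noise across triplicate slides.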 Conditions: 635 nm fluorescence, higher = more signal.
Assay [11] is described as follows: optical density shifts of acrAB sulA E. coli – strain DRC41, OD650, 48 h, E. coli filamentation inducer project, primary screen (AID 1152).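 Also: E. coli MC1000 strain DRC41 lacking acrAB efflux pump and sulA.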 The conditions noted are these: higher = more signal, called active from +8 up or from −8 down.
The nature of assay [12]: probe aLefty1 binding on compound microarray – biochemical, small-molecule microarray, 635/667 nm fluorescence, primary screen (AID 1153).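 Also: score merges spot fluorescence with signal-to-noise ratio from the scanned slide images.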 Conditions: higher = more signal.
Assay [13] can be described thus: plasmodial surface anion channel blockers, osmotic lysis – cell-based, P. falciparum Indochina, OD700, 1 h, primary screen (AID 1154). Conditions: P. falciparum Indochina infected RBC osmotic lysis, higher = more signal, called active from +8 up or from −8 down.
Assay [14] is described as follows: plasmodial surface anion channel blockers, osmotic lysis – cell-based, P. falciparum Indochina, OD700, 2 h, primary screen (AID 1155).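 Also: lysis reports solute entry through the parasite surface anion channel PSAC.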 Conditions: P. falciparum Indochina infected erythrocytes, higher = more signal, called active from +8 up or from −8 down.
Assay [15] can be described thus: changes in parasitized red cell lysis, either direction – P. falciparum Indochina, OD700, 3 h, PSAC antagonist project, primary screen (AID 1156). Conditions: P. falciparum-infected erythrocytes, osmotic lysis, higher = more signal, called active from +8 up or from −8 down.
Assay [16] can be described thus: plasmodial surface anion channel blockers, osmotic lysis – cell-based, P. falciparum Indochina, OD700, 18 h, primary screen (AID 1157). The conditions noted are these: P. falciparum Indochina infected erythrocytes, osmotic lysis OD700, 18 h; higher = more signal, called active from +8 up or from −8 down.
Assay [17] is described as follows: S6 kinase pathway phospho-S6 level changes – cell-based, A549, cytoblot, luminescence, serum-stimulated, primary screen (AID 1158).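 Also: serum-stimulated A549 lung adenocarcinoma cells; signal is phosphorylated S6 detected by cytoblot immunostaining with HRP secondary.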 Conditions: 5 h, higher = more signal.
In assay [18] the target is NADPH oxidase 2 (Homo sapiens) (UniProt P04839). The assay can be described thus: compounds shifting NOX2 Amplex Red fluorescence – cell-based, HEK293-NOX2, PMA-stimulated, NOX inhibitor project, primary screen (AID 1159). Also: test concentration not given here. The conditions noted are these: 45 min, higher = more signal, called active from +8 up or from −8 down.
Chain of NADPH oxidase 2 (Homo sapiens) (P04839 whole entry, looked up): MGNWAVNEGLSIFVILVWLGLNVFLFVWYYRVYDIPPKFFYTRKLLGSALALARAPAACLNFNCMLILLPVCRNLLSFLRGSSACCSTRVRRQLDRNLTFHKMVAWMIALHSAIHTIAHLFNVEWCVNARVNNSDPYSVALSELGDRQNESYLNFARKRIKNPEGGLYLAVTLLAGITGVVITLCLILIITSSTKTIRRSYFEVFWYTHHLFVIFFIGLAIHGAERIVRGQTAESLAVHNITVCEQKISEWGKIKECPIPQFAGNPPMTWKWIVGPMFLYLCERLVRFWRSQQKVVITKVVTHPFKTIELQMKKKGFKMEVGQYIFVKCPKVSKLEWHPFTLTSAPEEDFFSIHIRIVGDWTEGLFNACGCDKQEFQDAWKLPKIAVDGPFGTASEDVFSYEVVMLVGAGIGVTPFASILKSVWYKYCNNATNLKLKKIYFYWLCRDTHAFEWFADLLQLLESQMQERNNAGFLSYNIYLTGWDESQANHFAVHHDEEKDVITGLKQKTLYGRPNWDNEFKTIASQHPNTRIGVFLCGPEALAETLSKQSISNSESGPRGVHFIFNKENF
The target in assay [19] is NADPH oxidase 4 (Homo sapiens) (UniProt Q9NPH5). The assay can be described thus: compounds shifting NOX4 Amplex Red fluorescence – cell-based, HEK293-NOX4, tetracycline-induced, NOX inhibitor project, primary screen (AID 1160). Conditions: HEK293-NOX4, Amplex Red H2O2 fluorescence, 45 min; higher = more signal, called active from +8 up or from −8 down.
Chain of NADPH oxidase 4 (Homo sapiens) (Q9NPH5 whole entry, looked up): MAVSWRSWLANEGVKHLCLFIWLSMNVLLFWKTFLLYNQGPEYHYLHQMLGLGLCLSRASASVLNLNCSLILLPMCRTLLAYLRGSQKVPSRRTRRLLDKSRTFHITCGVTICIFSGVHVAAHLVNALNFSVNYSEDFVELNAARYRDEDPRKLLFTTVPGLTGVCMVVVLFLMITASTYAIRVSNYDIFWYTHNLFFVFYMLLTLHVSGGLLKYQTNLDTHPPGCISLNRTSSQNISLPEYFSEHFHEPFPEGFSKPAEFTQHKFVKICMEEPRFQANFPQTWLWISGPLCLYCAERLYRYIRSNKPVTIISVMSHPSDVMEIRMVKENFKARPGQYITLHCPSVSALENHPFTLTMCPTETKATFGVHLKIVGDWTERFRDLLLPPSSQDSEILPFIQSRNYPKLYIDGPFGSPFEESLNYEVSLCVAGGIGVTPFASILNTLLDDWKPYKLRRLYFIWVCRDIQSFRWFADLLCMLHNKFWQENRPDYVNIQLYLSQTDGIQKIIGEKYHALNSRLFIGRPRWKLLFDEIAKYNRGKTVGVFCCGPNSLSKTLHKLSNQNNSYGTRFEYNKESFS
The target in assay [20] is NADPH oxidase 5 (Homo sapiens) (UniProt Q96PH1). The assay can be described thus: compounds shifting NOX5 Amplex Red fluorescence – cell-based, HEK293-NOX5, NOX inhibitor project, primary screen (AID 1161). The conditions noted are these: HEK293-NOX5, ionomycin, 45 min, higher = more signal.
Chain of NADPH oxidase 5 (Homo sapiens) (Q96PH1 whole entry, looked up): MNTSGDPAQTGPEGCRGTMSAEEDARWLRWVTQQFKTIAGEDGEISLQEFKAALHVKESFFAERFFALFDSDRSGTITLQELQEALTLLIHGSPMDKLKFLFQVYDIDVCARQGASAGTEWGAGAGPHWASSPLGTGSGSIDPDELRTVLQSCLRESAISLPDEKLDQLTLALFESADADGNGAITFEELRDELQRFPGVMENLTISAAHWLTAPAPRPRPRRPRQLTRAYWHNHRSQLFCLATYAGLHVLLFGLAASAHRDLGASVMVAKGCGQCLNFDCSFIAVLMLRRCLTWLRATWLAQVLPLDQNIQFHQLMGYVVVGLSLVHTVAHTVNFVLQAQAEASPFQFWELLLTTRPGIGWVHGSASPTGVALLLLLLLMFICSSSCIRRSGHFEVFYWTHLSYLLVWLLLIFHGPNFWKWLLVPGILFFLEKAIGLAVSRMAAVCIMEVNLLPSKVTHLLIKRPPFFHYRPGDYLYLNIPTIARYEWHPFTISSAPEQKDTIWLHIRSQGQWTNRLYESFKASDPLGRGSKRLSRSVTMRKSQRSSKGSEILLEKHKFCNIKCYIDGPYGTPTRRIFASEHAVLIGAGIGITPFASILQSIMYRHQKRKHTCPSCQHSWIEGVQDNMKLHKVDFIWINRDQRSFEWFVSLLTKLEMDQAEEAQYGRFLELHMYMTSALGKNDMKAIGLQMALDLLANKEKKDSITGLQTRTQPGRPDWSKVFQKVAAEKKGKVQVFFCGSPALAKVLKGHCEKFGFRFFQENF

Activity calls are given as the source filed them. Unless noted, no rule for the calls is given here.

Chain of Streptavidin (Streptomyces avidinii) (P22629 whole entry, looked up): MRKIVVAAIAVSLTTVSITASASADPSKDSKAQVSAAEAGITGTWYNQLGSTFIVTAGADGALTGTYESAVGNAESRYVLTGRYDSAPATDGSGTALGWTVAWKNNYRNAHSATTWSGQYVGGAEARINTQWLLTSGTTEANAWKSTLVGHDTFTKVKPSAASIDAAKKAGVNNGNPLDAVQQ

`COC(=O)CC=C1c2ccccc2[C@H](OC)[C@H]1C`: the composite z-score was 0.0034 in assay [1]; -0.0324 in assay [6]; 0.0275 in assay [7]; 0.399 in assay [8]; -0.127 in [9]; 0.103 in [10]. The composite z-score in [12] was -0.326. Besides, the z-score in assay [2] was 0.553 (inactive); in assay [3], 0.624 (inactive); in assay [4] it was 0.478 (inactive); in assay [5], 0.345 (inactive); in [11], 0.101 (inactive); in [13], 0.0311 (inactive). The z-score in [14] is 0.269 (inactive); in assay [15] it was -0.0239 (inactive); in assay [16], -0.0463 (inactive); in assay [17], -0.882; in assay [18] it was 0.457 (inactive); in assay [19] it was 0.644 (inactive). Also, the z-score in assay [20] turned out to be 0.199.

On to `CO[C@H]1C[C@@H]2C[C@H](O)CC(CC(=O)O[C@@H](C=CCC(C)C)C[C@@H]3CC[C@H](C)[C@@H](C1)O3)O2`, for which the composite z-score in [1] was 0.318; in assay [6], 0.645; in [7], -0.0494; in [8] it was 0.778; in assay [9], 0.183; in assay [10], 1.02. This molecule registered a composite z-score in [12] of -0.104. Besides, the z-score in assay [2] is -0.454 (inactive); in assay [3], 0.883 (inactive); in assay [4], 2.64 (inactive); in assay [5], 0.405 (inactive); in assay [11], -0.55 (inactive); in assay [13] it was 0.818 (inactive). Moreover, the z-score in assay [14] was 0.41 (inactive); in assay [15], 0.773 (inactive); in assay [16] it was -0.0957 (inactive); in assay [17], -0.254; in [18], -1.17 (inactive); in assay [19] it was 0.226 (inactive). Also, the z-score in [20] is 1.2.

Consider `C#CCCCON=C1C[C@@H](O)[C@@H](O)[C@@H]2[C@@H]3C(=O)N(C4CCCCC4)C(=O)[C@@H]3CC[C@@H]12`, for which the composite z-score in assay [1] was -0.0633; in assay [6], -0.383; in [7], -0.286; in [8], -0.0195; in [9], -0.336; in assay [10], 0.353. In [12], this molecule came in with a composite z-score of -0.276. Besides, the z-score is 0.0192 (inactive) in [2]; -0.356 (inactive) in assay [3]; 1.78 (inactive) in assay [4]; -0.0263 (inactive) in [5]; 0.0164 (inactive) in [11]; 1.17 (inactive) in assay [13]. Moreover, the z-score in assay [14] is -0.164 (inactive); in [15], -0.492 (inactive); in [16], 0.132 (inactive); in [17] it was -0.25; in [18], 1.13 (inactive); in assay [19] it was 0.699 (inactive). For the same molecule, the z-score in [20] was -0.0773.

In the case of `COC(=O)[C@H](C)NC(=O)CCC1CC(OC(=O)NCc2ccc3c(c2)OCO3)CC2(CCCC(COC(=O)NCCc3ccc(Cl)cc3)O2)O1` (stereo not given in full), the composite z-score in assay [1] was -0.132; in [6], -0.334; in assay [7], -0.159; in [8] it was -0.157; in assay [9] it was 0.193; in assay [10], 0.579. Further, the composite z-score in assay [12] is -0.101. Also, the z-score in assay [2] was 0.173 (inactive); in assay [3], -0.0135 (inactive); in [4], -0.526 (inactive); in [5] it was 0.336 (inactive); in [11], -0.51 (inactive); in assay [13], 2.17 (inactive). Also, the z-score in [14] is 0.223 (inactive); in [15], 1.29 (inactive); in [16] it was 0.272 (inactive); in assay [17], 0.688; in assay [18], 1.73 (inactive); in assay [19], 0.148 (inactive). Besides, in assay [20], the z-score worked out at 0.879.

Source of the values: PubChem BioAssay.
